Measurements reported in PubChem BioAssay (NCATS).
“And” between values parts separate entries of the source, which are not always exact repeats. Equal values may be shown once. Inconclusive results are not listed. The source made the active and inactive calls. Unless noted, calls follow the shape of the dose curve; as a rule, active = well fitted curve in either direction with a large enough effect (not every such curve was filed as active); inconclusive = small, poorly fitted or top-dose-only effect, or another doubt; inactive = flat fitted curve, though single readings scatter.

How the values were obtained:
[1] = AP1 Signaling Pathway (AID 357); conditions: ME-180 AP-1-bla reporter, EGF-induced, beta-lactamase ratio, 5 h; also: % is scaled to controls: 0 for no effect and ±100 for the full control effect
Summary of the method: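 ME-180 cells with beta-lactamase reporter under AP-1 response element, stimulated with EC50 EGF; compounds tested in titration series, 5 h at 37 °C. CCF4 substrate added 2.5 h at room temperature; 460/530 nm emission ratio gave %activity and AC50.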

[2] = biological target: Cytochrome P450 1A2 (Homo sapiens) (UniProt P05177); assay: p450-cyp1a2 (AID 410; calls by dose curve; also: potency is read from the fitted curve at half-maximal effect;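 as to activity change, negative = inhibition: -100% = full effect of reference inhibitor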); conditions: recombinant CYP1A2, luciferin-ME demethylation, luminescence; series mostly up to 25.6 µM
Summary of the method: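 Inhibition was calculated relative to 57 uM furafylline (full inhibition). The reaction used human CYP1A2 at 20nM with Luciferin-ME at its Km, 100uM, driven by an NADPH-regenerating system for 60 min at room temperature.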

[3] = NFAT Signaling Pathway (AID 444); conditions: Jurkat NFAT-bla M1, carbachol, beta-lactamase ratio, 5 h;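 also: carbachol stimulus at about its EC50 of 1 µM final; % is scaled to controls: 0 for no effect and ±100 for the full control effect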
Summary of the method: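 Read-out: CCF4 FRET ratio (460 nm/530 nm) after 1 h RT dye loading, used for %activity and AC50 from titration series. Cells: Jurkat NFAT-β-lactamase/M1 line, treated with compound plus 1 uM carbachol for 5 h, 37 °C.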

[4] = Stat Signaling Pathway (AID 446); conditions: ME-180 SIE beta-lactamase reporter, IL-6 stimulated, 5 h;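 also: ME-180 cervical cancer cells given 40 pM IL-6 alongside compound; SIE-controlled beta-lactamase reporter measured as 460/530 nm FRET emission ratio; % is scaled to controls: 0 for no effect and ±100 for the full control effect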
Summary of the method: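 Reporter line: ME-180 cervical carcinoma, SIE-beta-lactamase. Treatment: compound with 40 pM IL-6, 5 hrs, 37 C, in low-serum OPTI-MEM with 10 mM HEPES pH 7.3. Detection: 460/530 nm fluorescence.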

[5] = biological target: Mitogen-activated protein kinase 10 (Mus musculus) (UniProt Q61831); assay: JNK3 AlphaScreen Assay (AID 530); conditions: JNK3 lysate, c-Jun phosphorylation; series mostly up to 25.6 µM;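 also: kinase came from lysate of stimulated human HepG2 cells; signal reports phosphorylation of biotinylated GST-cJun 1-79 at Ser73 with 10 µM ATP; % is scaled to controls: 0 for no effect and ±100 for the full control effect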
Summary of the method: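 Room-temperature AlphaScreen kinase assay; pre-activated HepG2 lysate as JNK3 source, biotin-GST-cJun(1-79) substrate, 10 uM ATP, compound 15 min preincubation.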

[6] = biological target: Glucocorticoid receptor (Homo sapiens) (UniProt P04150); assay: GR-GFP Redistribution (AID 450;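 active = compounds whose dose series gives a full or clear partial fitted curve of increased nuclear translocation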; also: potency is read from the fitted curve at half-maximal effect); conditions: U2OS GR-GFP nuclear translocation, laser cytometry, 2 h
[7] = biological target: Glucocorticoid receptor (Homo sapiens) (UniProt P04150); assay: GR-EFC Redistribution (AID 451; calls by dose curve; also: potency is read from the fitted curve at half-maximal effect); conditions: CHO-K1 GR-EFC translocation, beta-gal luminescence, 2 h
Summary of the method: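 Translocation of GR-ED fusion to nuclear EA restores b-gal, read by luminescence after 1 h room-temperature detection. Engineered CHO-K1 biosensor cells, 1,000/well, exposed 2 h at 37 C to titrations up to 46 uM final.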

[8] = Cell Viability - BJ (AID 421; calls by dose curve;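 also: potency is read from the fitted curve at half-maximal effect; cells exposed to compound for 40 hours at 37 °C before readout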); conditions: BJ fibroblast viability, qHTS
Summary of the method: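 Cytotoxicity as drop in intracellular ATP (CellTiter-Glo, 20 min RT) after 40 hr compound exposure of BJ fibroblasts at 37 °C. Titrations scaled between DMSO and 100 uM tamoxifen, Hill-fitted for AC50.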

[9] = Cell Viability - HepG2 (AID 433; calls by dose curve;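 also: potency is read from the fitted curve at half-maximal effect; cells exposed to compound for 40 hours; potency for ATP loss meaning cytotoxicity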); conditions: qHTS
Summary of the method: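 Cytotoxicity read as ATP loss (CellTiter-Glo luminescence) after 40 hr compound exposure of HepG2, 1500 cells/well, 37 °C. AC50 by Hill equation; 0% set by DMSO, 100% inhibition by 100 uM tamoxifen.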

[10] = Cell Viability - MRC5 (AID 434; calls by dose curve;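 also: potency is read from the fitted curve at half-maximal effect; cells exposed to compound for 40 hours at 37 °C; potency reflects cytotoxicity seen as loss of intracellular ATP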); conditions: MRC5 lung fibroblast viability, qHTS
Summary of the method: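 qHTS cytotoxicity in human lung fibroblast MRC5 cells; 40 hr treatment, 37 °C; cellular ATP by luciferase luminescence; DMSO = 0%, 100 uM tamoxifen = 100% inhibition; Hill-fit AC50.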

[11] = Cell Viability - SK-N-SH (AID 435; calls by dose curve; also: potency is read from the fitted curve at half-maximal effect); conditions: SK-N-SH neuroblastoma cell viability qHTS
Summary of the method: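 qHTS cytotoxicity: CellTiter-Glo ATP luminescence after 40 h compound exposure of human neuroblastoma SK-N-SH cells at 37 °C. AC50 derived by Hill-equation fitting, with DMSO as basal and 100 uM tamoxifen as full inhibition.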

[12] = Cell Viability - NIH 3T3 (AID 541; active = well fitted curve in the direction sought with a large enough effect; an effect the other way counts as inactive or inconclusive;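 also: cells exposed to compound for 40 hours; plate controls were DMSO alone for no effect and tamoxifen positive control for full effect; nearly all actives have a fitted effect of over 25% in size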); conditions: NIH 3T3 cell viability, qHTS; activity change, negative = cytotoxicity: at 92.2 µM (top of the series)
Summary of the method: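 AC50 values reflect concentration-dependent loss of intracellular ATP in NIH 3T3 cells after 40 hr treatment in complete culture medium, quantified by luciferase-based luminescence.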

[13] = Cell Viability - HUV-EC-C (AID 542; active = well fitted curve in the direction sought with a large enough effect; an effect the other way counts as inactive or inconclusive;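 also: cells exposed to compound for 40 hours; % is scaled to controls: 0 for no effect and ±100 for the full control effect; nearly all actives have a fitted effect of over 35% in size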); conditions: HUV-EC-C endothelial cell viability, qHTS; series mostly up to 92.2 µM
Summary of the method: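 Decrease in cellular ATP, quantified by luciferase luminescence, reflects toxicity in normal human vascular endothelial HUV-EC-C cells given compound for 40 hr in complete culture medium. Values are AC50s from concentration-response curves.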

[14] = Cell Viability - H-4-II-E (AID 543; active = well fitted curve in the direction sought with a large enough effect; an effect the other way counts as inactive or inconclusive;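 also: potency is read from the fitted curve at half-maximal effect; cells exposed to compound for 40 hours; nearly all actives have a fitted effect of over 35% in size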); conditions: H-4-II-E rat hepatoma viability; series mostly up to 92.2 µM
Summary of the method: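 Here, cytotoxicity is measured in the rat hepatoma line H-4-II-E as loss of intracellular ATP after 40 hr compound treatment, detected by luciferase luminescence.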

Chain of Glucocorticoid receptor (Homo sapiens) (P04150 whole entry, looked up, the tested form may be a part): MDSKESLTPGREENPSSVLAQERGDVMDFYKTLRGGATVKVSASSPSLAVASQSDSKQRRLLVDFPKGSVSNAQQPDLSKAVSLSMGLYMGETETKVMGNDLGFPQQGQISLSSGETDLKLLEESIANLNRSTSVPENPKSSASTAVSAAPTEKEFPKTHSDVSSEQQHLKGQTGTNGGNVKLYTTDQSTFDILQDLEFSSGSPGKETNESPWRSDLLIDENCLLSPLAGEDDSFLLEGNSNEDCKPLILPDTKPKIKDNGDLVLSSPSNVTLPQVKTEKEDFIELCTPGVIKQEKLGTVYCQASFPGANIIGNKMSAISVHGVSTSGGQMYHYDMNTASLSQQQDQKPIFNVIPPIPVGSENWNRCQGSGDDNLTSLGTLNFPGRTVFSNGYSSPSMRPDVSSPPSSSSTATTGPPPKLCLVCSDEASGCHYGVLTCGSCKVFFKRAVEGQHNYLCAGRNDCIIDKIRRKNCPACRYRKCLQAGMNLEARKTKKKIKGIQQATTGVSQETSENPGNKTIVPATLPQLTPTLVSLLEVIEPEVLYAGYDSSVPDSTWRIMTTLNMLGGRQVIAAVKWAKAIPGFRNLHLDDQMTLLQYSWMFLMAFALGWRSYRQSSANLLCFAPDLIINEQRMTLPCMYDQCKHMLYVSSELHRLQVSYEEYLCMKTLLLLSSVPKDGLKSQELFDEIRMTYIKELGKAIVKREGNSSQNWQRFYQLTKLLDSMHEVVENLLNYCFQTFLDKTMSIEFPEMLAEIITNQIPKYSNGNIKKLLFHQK
Chain of Cytochrome P450 1A2 (Homo sapiens) (P05177 whole entry, looked up): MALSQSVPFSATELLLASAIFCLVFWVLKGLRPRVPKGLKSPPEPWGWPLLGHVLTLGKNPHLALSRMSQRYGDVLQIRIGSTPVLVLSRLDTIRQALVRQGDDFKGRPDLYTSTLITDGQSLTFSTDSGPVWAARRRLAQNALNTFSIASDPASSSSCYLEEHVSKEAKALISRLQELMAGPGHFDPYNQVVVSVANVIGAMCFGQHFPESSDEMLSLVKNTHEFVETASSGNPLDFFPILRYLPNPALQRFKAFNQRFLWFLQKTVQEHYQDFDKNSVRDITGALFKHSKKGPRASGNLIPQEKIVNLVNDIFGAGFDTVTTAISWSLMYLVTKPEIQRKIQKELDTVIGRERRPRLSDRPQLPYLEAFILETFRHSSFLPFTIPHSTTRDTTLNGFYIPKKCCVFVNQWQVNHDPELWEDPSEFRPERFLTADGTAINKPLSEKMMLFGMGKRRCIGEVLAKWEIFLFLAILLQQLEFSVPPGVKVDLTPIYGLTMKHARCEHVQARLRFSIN

CCN(CCCc1ccccc1)CCCc1ccccc1
inactive: activity change, negative = inhibition ([1]; at 17.2 µM (top of the series)) 18.6% and 13.2% | activity, negative = inhibition ([4]; at 17.2 µM (top of the series)) 13.6% and 2.48% | outcome [5]
active: Potency [2] 3.98 µM | activity change, negative = inhibition ([3]; at 17.2 µM (top of the series)) -87%

CC(=O)OCC(=O)[C@@]1(O)CC[C@H]2[C@@H]3CCC4=CC(=O)C=C[C@]4(C)[C@H]3[C@@H](O)C[C@@]21C
inactive: activity change, negative = inhibition ([1]; at 17.2 µM (top of the series)) 11.9% | activity change, negative = inhibition ([3]; at 17.2 µM (top of the series)) -6.54% | activity, negative = inhibition ([4]; at 17.2 µM (top of the series)) -3.24%

CCN1CCN(c2cc3c(cc2F)c(=O)c(C(=O)O)cn3C2CC2)CC1
inactive: activity change, negative = inhibition ([1]; at 17.2 µM (top of the series)) 4.63% | activity change, negative = inhibition ([3]; at 17.2 µM (top of the series)) 3.59% | activity, negative = inhibition ([4]; at 17.2 µM (top of the series)) 20.5% | Potency [6] > 20.6 µM

CC1(C)O[C@@H]2C[C@H]3[C@@H]4C[C@H](F)C5=CC(=O)CC[C@]5(C)[C@H]4[C@@H](O)C[C@]3(C)[C@]2(C(=O)CO)O1
active: Potency [6] 0.00217 µM
inactive: activity change, negative = inhibition ([1]; at 17.2 µM (top of the series)) -0.38% | activity change, negative = inhibition ([3]; at 17.2 µM (top of the series)) 16.2% | activity, negative = inhibition ([4]; at 17.2 µM (top of the series)) -6.53%

C[C@@H]1C(=O)NC2=Nc3cccc(Cl)c3CN21
inactive: activity change, negative = inhibition ([1]; at 38 µM (top of the series)) 9.37% | activity change, negative = inhibition ([3]; at 38 µM (top of the series)) -0.581% | activity, negative = inhibition ([4]; at 38 µM (top of the series)) -15.9% | Potency [6] > 46 µM | Potency [7] > 46 µM

CC(=O)O[C@]1(C(C)=O)CC[C@H]2[C@@H]3C[C@H](C)C4=CC(=O)CC[C@]4(C)[C@H]3CC[C@@]21C
inactive: activity change, negative = inhibition ([1]; at 17.2 µM (top of the series)) 15.9% | Potency [8] > 92 µM | Potency [9] > 92 µM | Potency [10] > 92 µM | Potency [11] > 92 µM | activity change, negative = inhibition ([3]; at 17.2 µM (top of the series)) 6.28% | activity, negative = inhibition ([4]; at 17.2 µM (top of the series)) 11.1% | outcome [5] | Potency [13]
active: activity change, negative = cytotoxicity [12] -134% | Potency [14] 50.1 µM

CCCCOc1ccc(C(=O)CCN2CCCCC2)cc1
inactive: activity change, negative = inhibition ([1]; at 17.2 µM (top of the series)) 18.2% and 12.3% | activity, negative = inhibition ([4]; at 17.2 µM (top of the series)) -25% and -28.6% | Potency [6] > 20.6 µM | Potency [7] > 20.6 µM | outcome [5]
active: Potency [2] 3.16 µM

CN1CCN(C(c2ccccc2)c2ccccc2)CC1
inactive: activity change, negative = inhibition ([1]; at 17.2 µM (top of the series)) 4.01% | Potency [2] | activity, negative = inhibition ([4]; at 17.2 µM (top of the series)) 3.06% | Potency [6] > 20.6 µM | Potency [7] > 20.6 µM | outcome [5]

C[C@@H]1C[C@H]2[C@@H]3CCC4=CC(=O)C=C[C@]4(C)[C@@]3(F)[C@@H](O)C[C@]2(C)[C@H]1C(=O)CO
inactive: activity change, negative = inhibition ([1]; at 17.2 µM (top of the series)) 0.15% | activity change, negative = inhibition ([3]; at 17.2 µM (top of the series)) -16.3% | activity, negative = inhibition ([4]; at 17.2 µM (top of the series)) 1.17% | Potency [6] > 20.6 µM

CCCC1O[C@@H]2C[C@H]3[C@@H]4CCC5=CC(=O)C=C[C@]5(C)[C@H]4[C@@H](O)C[C@]3(C)[C@]2(C(=O)CO)O1 (stereo not given in full)
inactive: activity change, negative = inhibition ([1]; at 17.2 µM (top of the series)) 2.92% | activity change, negative = inhibition ([3]; at 17.2 µM (top of the series)) 23.6% | activity, negative = inhibition ([4]; at 17.2 µM (top of the series)) -3.6%

CCCC(=O)Nc1ccc(OCC(O)CNC(C)C)c(C(C)=O)c1 (stereo not given)
inactive: activity change, negative = inhibition ([1]; at 17.2 µM (top of the series)) 0.101% | activity change, negative = inhibition ([3]; at 17.2 µM (top of the series)) -15.3% | activity, negative = inhibition ([4]; at 17.2 µM (top of the series)) 7.52% | Potency [6] > 20.6 µM

CCN1CCC[C@H]1CNC(=O)c1c(OC)ccc(Br)c1OC
inactive: activity change, negative = inhibition ([1]; at 17.2 µM (top of the series)) -5.77% | Potency [2] | activity change, negative = inhibition ([3]; at 17.2 µM (top of the series)) -26.9% | activity, negative = inhibition ([4]; at 17.2 µM (top of the series)) 14.1% | outcome [5]

CCCCCCCCCCCCCCCC[N+](C)(C)CCN(Cc1ccc(OC)cc1)c1ncccn1
inactive: activity change, negative = inhibition ([1]; at 17.2 µM (top of the series)) 21.6% | activity change, negative = inhibition ([3]; at 17.2 µM (top of the series)) 8.86% | activity, negative = inhibition ([4]; at 17.2 µM (top of the series)) 11.5% | Potency [6] > 20.6 µM | Potency [7] > 20.6 µM | outcome [5]

Nc1cc(Cl)c(NC2=NCCN2)c(Cl)c1
inactive: activity change, negative = inhibition ([1]; at 38 µM (top of the series)) 2.68% | activity change, negative = inhibition ([3]; at 38 µM (top of the series)) -7.69% | activity, negative = inhibition ([4]; at 38 µM (top of the series)) -3.42%

CN1[C@@H]2CC[C@H]1CC(OC(=O)c1c[nH]c3ccccc13)C2 (stereo not given in full)
inactive: activity, negative = inhibition ([4]; at 38 µM (top of the series)) -14.5%
